The values below come from PubChem BioAssay (Tox21).

The assay has as its target Beta-2 adrenergic receptor (Homo sapiens) (UniProt P07550). Description: Adrenergic beta2 receptor (ADRB2) small molecule agonists, cell-based qHTS assay (AID 1963593).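 Note: CHO cells stably overexpressing human ADRB2.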 The method in brief:
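CHO cells stably over-expressing ADRB2 were plated overnight at 37C, then dosed with compounds plus a stimulation mix containing 100uM IBMX and 25uM Ro-20-1724 for 0.5hr at room temperature. cAMP was measured by HTRF competition, 1hr.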

Records with an inconclusive call do not appear. Entries that show only a call come without a potency. Activity calls are given as the source filed them. Calls come from the whole dose curve.

Sequence of Beta-2 adrenergic receptor (Homo sapiens) (P07550 whole entry, looked up): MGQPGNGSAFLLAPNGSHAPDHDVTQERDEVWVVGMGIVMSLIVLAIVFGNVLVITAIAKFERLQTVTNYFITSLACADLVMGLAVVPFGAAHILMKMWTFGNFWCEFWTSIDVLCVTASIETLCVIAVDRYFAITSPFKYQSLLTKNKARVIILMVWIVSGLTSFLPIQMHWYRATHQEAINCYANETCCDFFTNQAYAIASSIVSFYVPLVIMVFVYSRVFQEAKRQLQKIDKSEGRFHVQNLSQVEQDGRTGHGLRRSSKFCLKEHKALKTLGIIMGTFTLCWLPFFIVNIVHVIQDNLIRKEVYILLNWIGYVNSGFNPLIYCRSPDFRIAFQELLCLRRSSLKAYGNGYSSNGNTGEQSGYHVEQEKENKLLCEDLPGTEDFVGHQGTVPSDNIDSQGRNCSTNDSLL

As for `CCCCCCCCCCC(=O)O`, the Potency entry was “inactive”. Under `COc1ccc2c(c1)C(=O)N(CCc1ccc(S(=O)(=O)NC(=O)NC3CCCCC3)cc1)C(=O)C2(C)C` stands “inactive”; under `OC1CCC(C2CCCCC2)CC1` (stereo unspecified), “inactive”; under `CCOC(=O)CCC(=O)OCC`, “inactive”. `O=C(O)CCCC[P+](c1ccccc1)(c1ccccc1)c1ccccc1`: the Potency entry is “inactive”.

In the case of `Nc1[nH]c(=O)ncc1F`, the Potency entry is “inactive”. Under `CC(C(=O)O)c1ccc(C(=O)c2ccccc2)s1` (stereo unspecified) stands “inactive”; under `Cc1c(Cl)cccc1Nc1ccccc1C(=O)O`, “inactive”; under `C[N+]1(C)CCC(=C(c2ccccc2)c2ccccc2)CC1`, “inactive”. Next, `Cc1ccc2c(c1[N+](=O)[O-])C(=O)c1ccccc1C2=O`: “inactive”; `CCOc1nc2cccc(C(=O)O)c2n1Cc1ccc(-c2ccccc2-c2nn[nH]n2)cc1`: “inactive”; `O=C(O)c1ccc2cc(O)ccc2c1`: “inactive”. Under `CN(C)CCN(Cc1ccsc1)c1ccccn1` stands “inactive”. As for `CC[N+](CC)(CC)CCOc1cccc(OCC[N+](CC)(CC)CC)c1OCC[N+](CC)(CC)CC`, the Potency entry is “inactive”. Under `NCC(=O)O` stands “inactive”; under `CC(C)=CCC1C(=O)N(c2ccccc2)N(c2ccccc2)C1=O`, “inactive”. Next, `COC(=O)c1ccc(NC(C)=O)cc1OC`: “inactive”. In the case of `OCCNCc1ccccc1`, the Potency entry was “inactive”. Under `O=C(O)c1cc(C(=O)O)c(C(=O)O)cc1C(=O)O` stands “inactive”; under `N=C(N)c1ccc(OCCCOc2ccc(C(=N)N)cc2)cc1`, “inactive”. Next, `O=C(O)Cc1ccccc1Oc1ccc(Cl)cc1Cl`: “inactive”. Next, `CC(C)C[C@H](NC(=O)OCC1c2ccccc2-c2ccccc21)C(=O)O`: “inactive”. On to `CCOc1cc(OCC)c(C(=O)CCC(=O)O)cc1OCC`, for which the Potency entry is “inactive”. Consider `CCCOC(=O)c1ccc(N)cc1`, for which the Potency entry is “inactive”.

As to `CCCN(CCC)c1c([N+](=O)[O-])cc(C(F)(F)F)c(N)c1[N+](=O)[O-]`, the Potency result is “inactive”.

For the compound `CC(C)=CC(=O)C=C(C)C`, the Potency entry was “inactive”.

`CCCCOC(=O)C(C)Oc1ccc(Oc2ccc(C(F)(F)F)cn2)cc1` (stereo unspecified): the Potency entry is “inactive”. Next, `NC(=O)C1(N2CCCCC2)CCN(CCCC(=O)c2ccc(F)cc2)CC1`: “inactive”; `COC(=O)CCCCCCCCC(=O)OC`: “inactive”; `CC(C)CC(=O)C1C(=O)c2ccccc2C1=O`: “inactive”. Next, `O[C@@H]1CO[C@H]2[C@@H]1OC[C@@H]2O`: “inactive”. Under `CCOC(=O)Cn1cccc1-c1nc(-c2ccc(OC)cc2)c(-c2ccc(OC)cc2)s1` stands “inactive”; under `O=S(=O)(O)c1ccc(Cl)cc1`, “inactive”. With `CCO[Si](CCCCl)(OCC)OCC`, the Potency result is “inactive”. Under `CC(C)(C)C(=O)NCCCC(=O)O` stands “inactive”; under `CCCCCOc1ccc(C2SC(=O)NC2=O)cc1OCC` (stereo unspecified), “inactive”.
